Assay results published in PubChem BioAssay (NCATS).
“And” between values parts separate entries of the source, which are not always exact repeats. Equal values may be shown once. Results filed as inconclusive are left out. The source made the active and inactive calls. Unless noted, calls come from the whole dose curve; as a rule, active = well fitted curve in the direction sought with a large enough effect; inconclusive = small, poorly fitted or top-dose-only effect, or another doubt; inactive = no such curve, though single readings can be large; an effect the other way counts as inactive or inconclusive.

Assays:
MKL-2 = assay: qHTS assay to identify novel small-molecules to repurpose for Merkel cell carcinoma treatment (AID 1296009); conditions: MCC and control cell lines, CellTiter-Glo viability, 72 h; series mostly up to 46 µM; note: nearly all actives have a fitted effect of over 60% in size
Procedure, shortened: (§1)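 Cell viability measured by CellTiter-Glo following 72 hr compound treatment at 37 degree celsius, with NPC and MIPE libraries tested in 8- and 11-point concentration series.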

NIH3T3 = assay: as above; conditions: MCC and control cell lines, CellTiter-Glo viability, 72 h; at 44.8 µM (top of the series) unless noted
Procedure, shortened: as §1

UISO = assay: as above; conditions: MCC and control cell lines, CellTiter-Glo viability, 72 h; series mostly up to 46 µM
Procedure, shortened: as §1

WaGa = assay: as above; conditions: MCC and control cell lines, CellTiter-Glo viability, 72 h; series mostly up to 46 µM
Procedure, shortened: as §1

C33A = assay: Primary qHTS to identify gynecologic anti-cancer compounds using libraries of approved drugs and bioactive compounds (AID 1345084); conditions: Gynecologic cancer cell panel viability, ATPlite luminescence, 48 h; series mostly up to 57.5 µM; note: % is set by controls: 0 for no effect and ±100 for the full control effect; nearly all actives have a fitted effect of over 55% in size
Procedure, shortened: (§2)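 Cells, 1,000 per well, plated 16 h, then exposed 48 h at 37 C to compounds. Viability by ATPlite luminescence after 15 min at room temperature.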

CAOV3 = assay: as above; conditions: Gynecologic cancer cell panel viability, ATPlite luminescence, 48 h; series mostly up to 57.5 µM
Procedure, shortened: as §2

CASKI = assay: as above; conditions: Gynecologic cancer cell panel viability, ATPlite luminescence, 48 h; series mostly up to 57.5 µM
Procedure, shortened: as §2

Es-2 = assay: as above; conditions: Gynecologic cancer cell panel viability, ATPlite luminescence, 48 h; series mostly up to 57.5 µM
Procedure, shortened: as §2

HeLa = assay: as above; conditions: Gynecologic cancer cell panel viability, ATPlite luminescence, 48 h; series mostly up to 57.5 µM
Procedure, shortened: as §2

Hek293T = assay: as above; conditions: Gynecologic cancer cell panel viability, ATPlite luminescence, 48 h, control line for the selectivity index; series mostly up to 57.5 µM
Procedure, shortened: as §2

JEG-3 = assay: as above; conditions: Gynecologic cancer cell panel viability, ATPlite luminescence, 48 h; series mostly up to 57.5 µM
Procedure, shortened: as §2

OV90 = assay: as above; conditions: Gynecologic cancer cell panel viability, ATPlite luminescence, 48 h; series mostly up to 57.5 µM
Procedure, shortened: as §2

PA-1 = assay: as above; conditions: Gynecologic cancer cell panel viability, ATPlite luminescence, 48 h; series mostly up to 57.5 µM
Procedure, shortened: as §2

SKOV3 = assay: as above; conditions: Gynecologic cancer cell panel viability, ATPlite luminescence, 48 h; series mostly up to 57.5 µM
Procedure, shortened: as §2

Tov-21-G = assay: as above; conditions: Gynecologic cancer cell panel viability, ATPlite luminescence, 48 h; series mostly up to 57.5 µM
Procedure, shortened: as §2

Tov112D = assay: as above; conditions: Gynecologic cancer cell panel viability, ATPlite luminescence, 48 h; series mostly up to 57.5 µM
Procedure, shortened: as §2

[1] = Drug repurposing screens with cells derived from glioblastoma tumor samples (AID 1345199); conditions: GBM patient neurospheres viability, ATP luminescence, 48 h; note: % is set by controls: 0 for no effect and ±100 for the full control effect; nearly all actives have a fitted effect of over 40% in size
Procedure, shortened: (§3)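 Primary testing used CD133+ neurospheres from four GBM patients, seven concentrations, 48 h exposure and ATP-based viability; confirmation added three slower-growing patient lines.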

astro = assay: as above; conditions: viability, ATP luminescence, 48 h; series mostly up to 45.9 µM
Procedure, shortened: as §3

[2] = target: Nuclear receptor subfamily 1 group I member 2 (Rattus norvegicus) (UniProt Q9R1A7); assay: qHTS assay for small molecule activators of the rat pregnane X receptor (rPXR) signaling pathway (AID 651751; call rule not given here; note: 0% is about no effect); conditions: rPXR reporter cells, luciferase (One-Glo), 24 h
Nuclear receptor subfamily 1 group I member 2 (Rattus norvegicus), sequence (Q9R1A7 whole entry, looked up): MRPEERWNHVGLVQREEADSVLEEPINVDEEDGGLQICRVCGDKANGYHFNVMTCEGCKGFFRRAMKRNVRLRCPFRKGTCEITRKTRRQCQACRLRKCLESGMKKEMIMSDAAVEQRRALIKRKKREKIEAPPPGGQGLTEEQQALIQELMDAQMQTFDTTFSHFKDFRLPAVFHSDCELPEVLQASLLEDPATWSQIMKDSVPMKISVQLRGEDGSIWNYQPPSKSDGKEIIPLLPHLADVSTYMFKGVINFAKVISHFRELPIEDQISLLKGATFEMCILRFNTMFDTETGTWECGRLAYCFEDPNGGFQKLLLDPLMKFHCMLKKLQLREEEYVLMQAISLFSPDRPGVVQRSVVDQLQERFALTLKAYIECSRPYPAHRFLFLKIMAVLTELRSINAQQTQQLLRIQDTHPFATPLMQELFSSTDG

[3] = at 45.9 µM (top of the series), tumour line B
[4] = at 45.9 µM (top of the series), tumour line D
[5] = at 46 µM (top of the series), tumour line A
[6] = at 46.1 µM (top of the series), tumour line C

Nc1ccc(C(=O)O)c(O)c1
inactive: Potency (MKL-2) | outcome (NIH3T3) | Potency (UISO) | Potency (WaGa) | Potency (C33A) | Potency (CAOV3) | Potency (CASKI) | Potency (Es-2) | Potency (HeLa) | Potency (Hek293T) | Potency (JEG-3) | Potency (OV90) | Potency (PA-1) | Potency (SKOV3) | Potency (Tov-21-G) | Potency (Tov112D) | activity, negative = cell killing [1, 3] -5.49% | activity, negative = cell killing [1, 4] 3.71% | activity, negative = cell killing [1, 5] -9.87% | activity, negative = cell killing [1, 6] -6.08% | Potency (astro)

CCOC(=O)c1ccccc1O
inactive: Potency (MKL-2) | Potency (UISO) | Potency (WaGa) | Potency (C33A) | Potency (CAOV3) | Potency (CASKI) | Potency (Es-2) | Potency (HeLa) | Potency (Hek293T) | Potency (JEG-3) | Potency (OV90) | Potency (PA-1) | Potency (SKOV3) | Potency (Tov-21-G) | Potency (Tov112D) | activity, negative = cell killing [1, 3] -4.37% and -22.2% | activity, negative = cell killing [1, 4] -0.79% and -11.1% | activity, negative = cell killing [1, 5] -24.1% | activity, negative = cell killing [1, 6] -28.6% and -1.56%

O=C(O)c1ccccc1Nc1cccc(C(F)(F)F)c1
inactive: Potency (MKL-2) | Potency (UISO) | Potency (WaGa) | Potency (C33A) | Potency (CAOV3) | Potency (CASKI) | Potency (Es-2) | Potency (HeLa) | Potency (Hek293T) | Potency (JEG-3) | Potency (OV90) | Potency (PA-1) | Potency (Tov-21-G) | Potency (Tov112D) | activity, negative = cell killing [1, 3] -9.13% | activity, negative = cell killing [1, 4] -1.02% | activity, negative = cell killing [1, 5] -4.14% | activity, negative = cell killing [1, 6] -6.5% | max response [2] 1.7%

C[N+]1(C)[C@@H]2CC(OC(=O)[C@H](CO)c3ccccc3)C[C@H]1[C@@H]1O[C@@H]12 (stereo not given in full)
inactive: Potency (MKL-2) | Potency (UISO) | Potency (WaGa) | Potency (C33A) | Potency (CAOV3) | Potency (CASKI) | Potency (Es-2) | Potency (HeLa) | Potency (Hek293T) | Potency (JEG-3) | Potency (OV90) | Potency (PA-1) | Potency (SKOV3) | Potency (Tov-21-G) | Potency (Tov112D)

NCCO
inactive: Potency (MKL-2) | Potency (UISO) | Potency (WaGa) | Potency (C33A) | Potency (CAOV3) | Potency (CASKI) | Potency (Es-2) | Potency (HeLa) | Potency (Hek293T) | Potency (JEG-3) | Potency (OV90) | Potency (PA-1) | Potency (Tov-21-G) | Potency (Tov112D) | activity, negative = cell killing ([1]; at 91.6 µM (top of the series), tumour line B) -4.71% | activity, negative = cell killing ([1]; at 91.6 µM (top of the series), tumour line D) -21.3% | activity, negative = cell killing ([1]; at 99.2 µM (top of the series), tumour line C) -29.9% | max response [2] -4.55%

Cc1c(Nc2ncccc2C(=O)O)cccc1C(F)(F)F
inactive: Potency (MKL-2) | Potency (UISO) | Potency (WaGa) | Potency (C33A) | Potency (CAOV3) | Potency (CASKI) | Potency (Es-2) | Potency (HeLa) | Potency (Hek293T) | Potency (JEG-3) | Potency (OV90) | Potency (PA-1) | Potency (SKOV3) | Potency (Tov-21-G) | Potency (Tov112D) | activity, negative = cell killing ([1]; at 20 µM (top of the series), tumour line C) -8.1% | activity, negative = cell killing ([1]; at 21.2 µM (top of the series), tumour line B) -18.2% | activity, negative = cell killing ([1]; at 21.2 µM (top of the series), tumour line D) -22.5%
